# Screens: PubChem BioAssay, The Scripps Research Institute Molecular Screening Center
# NR5A2 inv ag: suppresses constitutive activity of human LRH-1 | O00482 | HEK293T StAR-luciferase reporter, LRH-1 transfected, 24 h | inhibition, % at 3.6 µM | 360,000 tested, 0.13% active | AID 602396;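 active = inhibition above the mean inhibition of all tested compounds plus 3 SD, cut at about 73% in these data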
# NCOA3 inh: human NCOA3 inhibition; AID 588352; Q9Y6Q9; 360,000 tested, 0.17% active; HEK293 GAL4-SRC3 luciferase reporter, luminescence; inhibition, % at 3.6 µM;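 active = inhibition above a per-campaign cutoff, the mean of all compounds plus 3 SD, cut at about 60% in these data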;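 also: higher means less SRC3-driven luciferase light from the GAL4 reporter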
# NR2F2 inh: NR2F2 (human) inhibition, primary screen. HEK293T NGFI-A luciferase reporter, luminescence. 370,000 tested, 0.7% active. AID 686940. inhibition, % at 8.6 µM. P24468;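 active = inhibition above a per-plate cutoff, mean inhibition of test wells between control levels plus 3 SD, cut at about 38% in these data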;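 also: cells cotransfected with COUP-TFII expression vector driving the NGFI-A reporter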
# NCOA2 inhibitor: inhibits human steroid receptor coactivator 2; Q15596; HEK293 GAL4-SRC2 luciferase reporter, luminescence; inhibition, % at 9 µM; 370,000 tested, 0.17% active; AID 651957;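 active = inhibition above the mean inhibition of all tested compounds plus 3 SD, set per campaign, cut at about 52% in these data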
# SRC1 inh: inhibitors of human steroid receptor coactivator 1 (SRC1). Q15788. HEK293 GAL4-SRC1 luciferase reporter, luminescence. 360,000 tested, 0.12% active. inhibition, % at 3.6 µM;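 active = inhibition above the campaign mean plus 3 SD, with each screening campaign given its own cutoff, cut at about 60% in these data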
# A number is an active result; - = inactive; . = not tested or not shown. Shown are actives, neighbours in structure and some others; about 0.83% of the full set was active somewhere.
SMILES,NR5A2 inv ag,NCOA3 inh,NR2F2 inh,NCOA2 inhibitor,SRC1 inh
CCCCC(=O)NC(c1ccc(N(C)C)cc1)c1ccc2cccnc2c1O (stereo unspecified),-,-,-,-,-
CCC(=O)OCCCN1CCC2(CCC(c3ccccc3)CC2)C1=O (stereo unspecified),.,.,-,-,.
O=C(C1CC1)n1ccc2ccc(-c3ccc4ccn(Cc5ccccc5)c4c3)cc21,.,.,-,-,.
COc1ccc(-c2sc3ccc(N4CCOCC4)cc3c2C#CC2(O)CCCCC2)cc1,-,-,-,-,-
CC[C@@]1(O)C(=O)OCc2c1cc1n(c2=O)Cc2cc3c(CN(C)C)c(O)ccc3nc2-1,86,71,-,-,-
CCSc1nnc(-c2ccco2)n1C,.,.,-,-,.
C/C(=N\Nc1ncnc2sc(C)c(C)c12)c1ccccn1,-,80.7,-,-,-
CC1(C)CC(=O)N(CC(=O)N2CCN(c3ccc(F)cc3)CC2)c2ccccc2S1(=O)=O,.,.,-,-,.
CCCNC(=O)N1CC[C@H]2[C@@H]1c1cc(-c3ccc(F)cc3)ccc1N(C)[C@H]2CO,.,.,-,-,.
CCc1ccc(S(=O)(=O)/N=C2\C=C(Nc3ccc(O)cc3)C(=O)c3ccccc32)cc1,90,89,.,.,88
O=C(Nc1ccn(Cc2c(F)c(F)cc(F)c2F)n1)c1ccc(COc2ccccc2Cl)cc1,-,-,.,.,-
O=C(N[C@@H](Cc1cccnc1)C(=O)N1CCC[C@H]1C(=O)NCCc1ccccc1Cl)c1ccc(Cl)c(Cl)c1,.,.,-,-,.
O=C(NC1CCCc2c1cnn2-c1ccc(F)cc1F)c1ccccn1 (stereo unspecified),-,-,-,-,-
COc1ccccc1CC(=O)NCCN1C(=O)C2C3C=CC(C3)C2C1=O (stereo unspecified),.,.,-,-,.
COc1ccc(C(=O)c2ccc(Cl)cc2)c2ccccc12,-,-,-,-,-
Cc1nn(-c2ccccc2)c2sc(C(=O)N3CCN(S(=O)(=O)c4ccc(Br)s4)CC3)cc12,.,.,-,-,.
O=C(NCc1cccnc1)/C(=C\c1ccc(-c2ccc(Cl)c(Cl)c2)o1)S(=O)(=O)c1ccccc1,-,85.5,-,61.2,-
O=C(N/N=C/c1ccc(O)cc1O)c1ccc(CN2C(=O)c3cccc4cccc2c34)cc1,-,67.9,-,-,-
CCCCN(CC)Cc1ccc(CNC(=S)Nc2ccc(C)cc2Cl)o1,-,-,-,53,-
CC(C)(C)C(=O)/C(=C/c1ccc(Cl)cc1)n1cncn1,-,73.2,-,61.6,-
COc1ccc(N(C(=O)CCl)C(C(=O)NCCc2ccccc2)c2cccs2)cc1Cl (stereo unspecified),-,76.3,-,-,-
Cc1ccc(NC(=O)C2=C(c3ccccc3)S(=O)(=O)CCS2(=O)=O)cc1,-,-,-,74,-
CCCC(=O)NC(c1ccc(Cl)cc1)c1ccc2cccnc2c1O (stereo unspecified),77,-,-,-,-
CS/C(=C\[N+](=O)[O-])Nc1ccc(OC(F)(F)F)cc1,79.7,-,-,-,-
c1nc(NCC2CC2)c2cc(-c3ccc4c(c3)OCO4)ccc2n1,.,.,-,.,.
SMILES,NR5A2 inv ag,NCOA3 inh,NR2F2 inh,NCOA2 inhibitor,SRC1 inh
O=[N+]([O-])c1ccc(O)c(/C=N/Nc2ccc(Cl)nn2)c1,-,81.6,-,-,67.9
Cc1ccccc1NC(=O)OCCCN1C(=O)CCC12CCC(C)CC2 (stereo unspecified),.,.,-,-,.
Cc1cc(/C=c2/sc3nc4ccccc4n3c2=O)c(C)n1-c1ccccn1,79,90,101,79,88
CC(C)Oc1cccc(-c2csc(N3CCC(C(N)=O)CC3)n2)c1,.,.,-,.,.
Cc1cc([N+](=O)[O-])nn1CCCC(=O)Nc1ccc(Cl)cc1Cl,-,-,-,-,62.1
COc1cc(OC)cc(C(C)c2ccc(C)cc2)c1 (stereo unspecified),.,.,-,.,.
CCCC/C=C1/[C@@H](CC)N(Cc2ccc(OC)cc2OC)C2=N[C@H](c3ccccc3)CC(=O)N21,.,.,-,.,.
O=C1c2c(O)ccc(O)c2C(=O)c2c(NCCNCCO)ccc(NCCNCCO)c21,-,-,-,-,65
Cc1nc2c(o1)C(=O)c1ccccc1C2=Nc1ccccc1,-,76.6,-,-,-
